KLF5 inh – inhibitors of KLF5 expression; DLD-1 KLF5 promoter-luciferase reporter, luminescence; inhibition, % at 5 µM; 290,000 tested, 0.23% active; AID 1700;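 active means inhibition above a per-plate limit of that plate's mean compound inhibition plus 3 SD, cut at about 60% in these data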;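 further: higher means less KLF5 promoter-driven luciferase light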
IEC-6 tox-1 – IEC-6 cytotoxicity, counter-screen for KLF5 inhibitors; luminescence viability; inhibition, % at 5 µM; 290,000 tested, 0.78% active; AID 1825
Ba/F3 V617F tox – loss of viability in JAK2V617F-driven Ba/F3 cells; 220,000 tested, 1.1% active; Ba/F3 EpoR-JAK2V617F viability, ATP luminescence; inhibition, % at 5.6 µM;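 active means inhibition above the campaign mean plus 3 SD over all tested compounds, cut at about 24% in these data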;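 further: cytokine-independent growth of Ba/F3 cells driven by EpoR plus mutant JAK2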
BaF3 tox – counter-screen for JAK2V617F inhibitors: parental Ba/F3 viability inhibitors. AID 1486. CellTiter-Glo ATP luminescence. inhibition, % at 5.6 µM. 220,000 tested, 1.1% active;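 active means inhibition above a per-campaign cutoff, the mean inhibition of all tested compounds plus 3 SD, cut at about 27% in these data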
aSyn UTR inh – 5' untranslated region of α-synuclein, MLPCN primary screen | 300,000 tested, 0.82% active | alpha-synuclein 5'UTR reporter, inhibitor activity | AID 1813 | inhibition, % (tested at 7.5 µM); in the data active means inhibition above about 60%; inconclusive means no clear call, values can overlap the other calls;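 further: H4 neuroglioblastoma cells stably carrying SNCA 5'UTR luciferase fusion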
APP transl inh – APP translation inhibition. SH-SY5Y APP 5'UTR-luciferase reporter, luminescence. inhibition, % at 2 µM. 190,000 tested, 0.82% active;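 active means inhibition above a set limit, derived from the sample mean plus 3 SD, cut at about 45% in these data; inconclusive means one replicate passes the limit while the other fails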
BaF3 tox 2 – counter-screen for JAK2V617F inhibitors: parental Ba/F3 viability inhibitors. 580 tested, 31% active. CellTiter-Glo luminescence; cells kept alive by added IL-3. shares compounds with Ba/F3 V617F tox. inhibition, % at 5.6 µM;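 active means cell growth inhibition above the hit limit set in the earlier mutant JAK2 cell screen, cut at about 27% in these data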
JAK2V617F conf – Ba/F3 EpoR-JAK2V617F viability loss, confirmation; 580 tested, 66% active; shares compounds with Ba/F3 V617F tox; inhibition, % at 5.6 µM; CellTiter-Glo luminescence; AID 1521;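 active means mean inhibition above the hit cutoff derived in the earlier primary screen, cut at about 25% in these data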;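 further: higher means lower luminescence from reduced cell ATP and viability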
KLF5 inh confirm – KLF5 inhibition, confirmation assay; shares compounds with KLF5 inh; DLD-1 KLF5 promoter firefly luciferase reporter, luminescence; inhibition, % at 4 µM; 610 tested, 79% active;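 active means inhibition above a set limit taken from the earlier primary screen, cut at about 63% in these data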
IEC-6 tox-2 – counter-screen for KLF5 inhibitors: cytotoxicity in rat IEC-6 cells; shares compounds with KLF5 inh; IEC-6 rat intestinal cells, viability luminescence; inhibition, % at 4 µM; 610 tested, 56% active; in the data active means inhibition above about 23%;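 further: cells exposed to compounds for 48 hours before viability read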
IEC-6 tox confirm – IEC-6 cytotoxicity, confirmation assay. inhibition, % at 5 µM. IEC-6 rat intestinal epithelial viability, luminescence. shares compounds with IEC-6 tox-1. 1,900 tested, 63% active
Numbers stand for hits; - = inactive; ? = inconclusive; . = not tested or not shown. Shown are actives, neighbours in structure and some others; about 2.2% of the full set was active somewhere. Unless noted, no stated cut-off is given here; in the data, active means inhibition above about 22%; inactive means the rest.

SMILES	KLF5 inh	IEC-6 tox-1	Ba/F3 V617F tox	BaF3 tox	aSyn UTR inh	APP transl inh	KLF5 inh confirm	IEC-6 tox-2	others
Oc1cccc(C(Nc2nccs2)c2ccc3cccnc3c2O)c1 (centres undefined)	74	48	68	65	132	73	92	63
CCCCCCCCCn1ccc(=N)cc1	72	54	99	96	82	.	62	55
COc1cc(C(=O)Nc2sc3c(c2C(=O)O)CCC(C)C3)cc(OC)c1OC (centres undefined)	74	-	.	.	-	.	-	-
Cc1nc(N/N=C/c2ccccn2)sc1C	79	-	-	-	.	-	78	-
NSc1nc(N)c2nc(-c3ccccc3)c(-c3ccccc3)nc2n1	-	-	-	-	-	-	.	.
Cc1nc2sc(C(=O)Nc3ccccc3)c(N)c2c(C)c1[N+](=O)[O-]	-	-	-	-	-	-	.	.
Cn1cc(C(=O)N/N=C/c2ccc3c(c2)OCO3)c2ccccc21	-	53	48	-	-	.	.	.	BaF3 tox 2=-;JAK2V617F conf=-;IEC-6 tox confirm=48
N#CC1=C(N)Oc2cc3ccccc3cc2C1c1cccnc1 (centres undefined)	-	47	30	-	-	-	.	.	BaF3 tox 2=31;JAK2V617F conf=48;IEC-6 tox confirm=44
O=C1/C(=C/c2ccccn2)COc2ccccc21	-	-	-	-	-	-	.	.
O=C(COc1ccccc1)NC(=S)Nc1cccc2cc(O)ccc12	-	-	.	.	-	.	.	.
Cc1cccc(CS(=O)(=O)Cc2ccc(C(=O)NC(C)c3ccccc3)o2)c1 (centres undefined)	-	-	.	.	-	.	.	.
Cc1ccc2c(c1)COc1c3ccc(C(=O)O)cc3nn1-2	92	-	.	.	-	.	-	-
O=C(Nc1nc2cc3c(cc2s1)OCCO3)C1=COCCO1	96	-	-	-	99	.	92	-
Cc1cc(OCC(O)CN(C)C(=O)C(C)Oc2ccccc2)ccc1Cl (centres undefined)	-	-	.	.	-	.	.	.
COc1cc(OC)cc(C(=O)NNC(=O)CN2C(=O)NC(C)(c3ccccc3)C2=O)c1 (centres undefined)	.	.	.	.	-	.	.	.
COc1ccc(C(=O)CSc2ccc(-c3ccccc3)nn2)cc1	-	-	-	-	-	-	.	.
O=C(O)c1ccc(-c2ccc(-c3ccccc3)cc2)s1	90	-	.	.	64	.	92	-
Cc1ccc(NC(=S)N2CCN(C(=O)C3CCCO3)CC2)cc1 (centres undefined)	-	-	-	-	-	-	.	.
CCCCCCCC[n+]1cccc2c3ccccc3ccc21	82	45	100	85	-	-	93	43
CN1CCN(S(=O)(=O)c2cccc(C(=O)Oc3ccccc3Cl)c2)CC1	-	-	.	.	-	.	.	.
COc1ccc(/C=N\NC(=O)c2c(C)nc3ccc(Br)cn23)cc1	65	47	73	72	?	89	75	53
CC(=O)N1c2ccc(S(=O)(=O)N(C)CC(=O)NC(C)c3ccccc3)cc2CC1C (centres undefined)	-	-	.	.	-	.	.	.
COCC1CCCCN1C(=O)c1cc(COc2ccc3ncccc3c2)on1 (centres undefined)	-	-	.	.	-	.	.	.
COc1ccc(C(=O)NN(C)c2nc(C(F)(F)F)nc3ccccc23)cc1	82	96	96	95	-	95	96	81
CCn1ncc(Cl)c1C(=O)Nc1ccc2c(c1)CCC2	-	-	.	.	-	.	.	.
SMILES	KLF5 inh	IEC-6 tox-1	Ba/F3 V617F tox	BaF3 tox	aSyn UTR inh	APP transl inh	KLF5 inh confirm	IEC-6 tox-2	others
O=C(COc1cccc2cccnc12)Nc1nccs1	-	-	-	-	-	-	.	.
COc1cccc(OCCNC(=O)c2ccc(C)cc2)c1	-	-	.	.	-	.	.	.
CCCc1nc2c(=O)n(C)c(=O)nc-2n(C)n1	72	-	73	85	.	-	112	49
O=C(CCC1CCCC1)Nc1ccc(C(=O)NCc2cccnc2)cc1	-	85	31	-	72	-	.	.	BaF3 tox 2=30;JAK2V617F conf=100;IEC-6 tox confirm=46
COc1cccc(/C=N/NC(=O)c2[nH]nc3c2CCc2ccccc2-3)c1	-	23	29	-	-	.	.	.	BaF3 tox 2=44;JAK2V617F conf=92;IEC-6 tox confirm=43
c1ccc(CSc2nnc3ccc(-c4ccncc4)nn23)cc1	-	-	-	-	-	-	.	.
O=C(CCNC(=O)c1ccccc1Cl)NCC(c1ccco1)N1CCCC1 (centres undefined)	.	.	.	.	-	.	.	.
CC(=O)OC[C@H]1O[C@@H](n2ncc(=O)[nH]c2=O)[C@H](OC(C)=O)[C@@H]1OC(C)=O	-	39	61	-	-	-	.	.	BaF3 tox 2=53;JAK2V617F conf=75;IEC-6 tox confirm=22
O=C(Nc1ccc(N2CCCCC2)cc1)c1ccccn1	104	-	-	-	114	-	100	-
Cc1cc(C)c(NC(=O)CCCCCNC2CCCCC2)c(C)c1	-	-	.	.	-	.	.	.
CC(C)Oc1ccc(C(=O)Nc2nc3ccccc3[nH]2)cc1	87	-	.	.	81	.	78	-
COc1ccc(Cc2nnc(NC(=O)c3ccc(F)cc3)s2)cc1OC	-	-	.	.	-	.	.	.
O=c1[nH]c(SCc2nc3ccccc3n2Cc2ccccc2)nc2ccccc12	-	-	-	-	-	.	.	.
COc1ccccc1C(c1c(N)n(C)c(=O)n(C)c1=O)C(C)[N+](=O)[O-] (centres undefined)	-	-	-	-	-	.	.	.
CCOc1ccc(N=Nc2ccc(O)c3ncccc23)cc1	65	-	.	.	-	.	-	-
COCCn1c(SCC(=O)NCC2CCCO2)nc2c([nH]c3ccccc32)c1=O (centres undefined)	-	-	.	.	-	.	.	.
COc1ccc2c3c(cccc13)C(=O)N(O)C2=O	-	63	30	-	-	-	.	.	BaF3 tox 2=-;JAK2V617F conf=-;IEC-6 tox confirm=33
O=C(NC(=O)c1ccccc1)Nc1ccccn1	84	-	.	.	64	.	66	33
Cc1cc(C(=O)N/N=C/c2cccs2)n[nH]1	-	-	-	-	-	-	.	.
COC(=O)c1c(N)sc(C(=O)NCCc2ccccc2)c1C	93	-	.	.	105	.	85	-
CCc1ccc(C(=O)Nc2nc3ccccc3[nH]2)cc1	84	-	.	.	88	.	72	-
O=[N+]([O-])c1ccc(N=Nc2c(Cl)cc(O)cc2Cl)cc1	-	-	81	95	?	.	-	22
COC(=O)C1=C(CN2CCCc3ccccc32)NC(=O)NC1c1ccc(F)cc1 (centres undefined)	85	-	-	-	79	-	72	-
S=C(Nc1ccccc1Cl)NC1CCN(Cc2ccccc2)CC1	-	-	-	-	-	-	.	.
COc1ccc2c(c1)c(=O)oc1c(C)c(OC(C)C(=O)N[C@@H](Cc3c[nH]c4ccc(O)cc34)C(=O)O)ccc12 (some centres undefined)	-	-	.	.	-	.	.	.
